Test results published in article PMC5540273 (PLoS ONE, 2017).

Assays:
Conditions in all cases: concentration: 1 μM, replicates: in singlicate; n = 1
[1] = tested on: T1, PRKR
T1 construct: gene EIF2AK2

[2] = tested on: PRKX
[3] = tested on: PRP4
[4] = tested on: T2, PYK2
T2 construct: gene PTK2B

[5] = tested on: QSK
[6] = tested on: RAF1
[7] = tested on: RET
[8] = tested on: RIOK1
[9] = tested on: RIOK2
[10] = tested on: RIOK3
[11] = tested on: RIPK1
[12] = tested on: RIPK2
[13] = tested on: RIPK4
[14] = tested on: RIPK5
[15] = tested on: ROCK1
[16] = tested on: ROCK2
[17] = tested on: ROS1
[18] = tested on: RPS6KA4(Kin.Dom.1-N-terminal)
[19] = tested on: RPS6KA4(Kin.Dom.2-C-terminal)
[20] = tested on: RPS6KA5(Kin.Dom.1-N-terminal)
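Also: KINOMEscan kinase panel screen.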

SMILES	%Inh [1] [%]	%Inh [2] [%]	%Inh [3] [%]	%Inh [4] [%]	%Inh [5] [%]	%Inh [6] [%]	%Inh [7] [%]	%Inh [8] [%]	%Inh [9] [%]	%Inh [10] [%]	%Inh [11] [%]	%Inh [12] [%]	%Inh [13] [%]	%Inh [14] [%]	%Inh [15] [%]	%Inh [16] [%]	%Inh [17] [%]	%Inh [18] [%]	%Inh [19] [%]	%Inh [20] [%]
O=c1cc(N2CCOCC2)nc2n(Cc3cccc(Cl)c3)ccn12 [GSK2296823]	0	33	4	4	0	6	87	17	10	0	0	0	19	0	0	0	0	6	0	10
Cl.Cn1ccc(-c2cccc(Nc3ccnc4cc(-c5nccs5)ccc34)c2)n1 [GW525701]	5	0	61	45	4	18	5	14	22	0	0	16	23	0	26	39	0	0	0	24
COc1ccc(-c2oc3ncnc(N)c3c2-c2ccc(OC)cc2)cc1 [SB-589132]	0	3	64	7	6	44	11	0	0	0	2	28	1	0	41	0	0	0	0	0
Fc1cccc(COc2ccc(Nc3ncnc4cc[nH]c34)cc2Cl)c1	0	19	34	2	9	4	5	21	15	20	13	25	16	33	0	0	35	9	11	2
O=C(c1ccc(-c2cc(-c3c[nH]nc3-c3ccccn3)ccn2)cc1)N1CCCC1 [GW792479]	4	0	12	7	0	43	5	10	0	19	1	9	5	0	0	0	0	13	0	0
CCn1c(-c2ccncc2)nc2cnccc21 [SB-735216]	0	0	18	1	27	6	0	12	20	0	0	15	10	14	31	13	2	0	11	0
Cn1cc(-c2ccc3c(c2)CCN3C(=O)Cc2cccc(C(F)(F)F)c2)c2c(N)ncnc21 [GSK2606414]	0	16	9	0	0	14	78	28	18	0	75	1	3	9	4	13	0	16	0	25
Nc1nc(-c2ccc3c(N)n[nH]c3c2)cc(N2CCCCC2)n1 [GSK2228768]	6	35	0	0	0	7	1	64	9	28	0	0	7	0	0	0	6	4	0	6
CC(C)N1CCC(n2cnc(-c3ccc(F)cc3)c2-c2ccnc(N)n2)CC1 [SB-223132]	18	0	41	12	0	33	2	0	0	60	4	48	0	0	1	0	0	14	0	7
COc1ccc(Nc2nccc(N3CCC(NC(=O)Nc4ccc5c(c4)OCO5)C3)n2)cc1 (stereo not drawn) [GSK1379745]	0	19	23	27	8	22	9	28	5	35	0	0	0	0	12	9	34	13	0	0
CSc1nn2c(=O)cc(N3CCOCC3)nc2n1Cc1cccc(Cl)c1Cl [GSK2347225]	0	23	0	31	8	6	11	34	28	19	0	20	7	0	15	0	46	17	0	11
CC(C)(C)c1ccc(-n2cnc3c(N)ncnc32)cc1 [SKF-97263]	0	19	7	4	0	0	8	22	26	23	1	0	16	14	0	0	15	0	2	19
Fc1ccc(Nc2nccc(-c3c(-c4ccc(Cl)cc4)nn4ncccc34)n2)cc1F [GW829058]	0	0	0	1	20	18	9	0	10	7	0	12	29	37	20	33	14	25	3	2
C[C@@H]1CCN(C(=O)CO)C[C@@H]1N(C)c1ncnc2[nH]ccc12	0	7	0	0	0	0	0	0	0	0	0	0	0	12	16	23	0	88	0	0
Cl.O=S(=O)(c1cccc(F)c1)c1ccc(Nc2ncnc3cc(Br)sc23)cc1Cl [GSK306886]	0	24	13	0	0	10	97.9	9	3	22	29	42	0	16	9	14	12	16	0	0
Cc1cc(N2CCC(NS(=O)(=O)c3ccc(F)cc3)CC2)nc(Nc2cccc(C#N)c2)n1.O=C(O)C(F)(F)F [GSK1653537]	0	0	3	37	9	0	29	45	0	25	57	0	4	0	0	0	7	0	0	28
Clc1cc(Nc2ncnc3cc[nH]c23)ccc1OCc1ccccn1	0	13	19	9	0	17	17	24	42	0	0	27	23	31	0	0	6	9	11	3
Cl.Fc1ccccc1COc1ccc(Nc2ncnc3ccc(-c4nnc(C(F)(F)F)o4)cc23)cc1Cl [GW424170]	0	0	16	14	0	7	0	22	0	18	9	28	0	0	10	4	11	10	0	6
Cn1ccc2ncnc(Nc3ccc(Oc4cccc(Cl)c4)c(Cl)c3)c21	0	11	11	27	2	0	10	0	18	3	0	47	0	40	3	0	0	0	1	19
Nc1nc(-c2ccccn2)c(-c2ccnc3ccccc23)s1 [GW548057]	1	0	66	20	0	15	23	19	0	27	16	15	2	14	27	33	1	12	0	21
Cl.Cl.c1ccc(-c2cc3ccncc3cc2OC2CCNCC2)cc1 [GSK1122999]	0	34	0	10	7	12	28	33	0	45	31	17	9	1	94.6	91.6	33	11	39	27
